# Compound activity: PubChem BioAssay, several laboratories
# An excerpt weighted towards active compounds, which were near 3.4% of everything screened.
# FAK inh: inhibitors of human focal adhesion kinase; AID 727; biochemical FAK kinase activity assay; actives 0.84% (n = 97,000); inhibition, %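 (tested at 7 µM)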; Q05397; in the data active = inhibition above about 19%
# PTPN22 inh 2: inhibitors of human LYP (PTPN22) phosphatase | Q9Y2R2 | recombinant LYP catalytic domain, DiFMUP fluorescence | inhibition, % at 2 µM | actives 0.21% (n = 96,000);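 active = inhibition at 2 µM at or above a set limit, the screen mean plus 3 SD, cut at about 24% in these data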
# ERa coact inh: ER-alpha (human) coactivator binding inhibition; P03372; TR-FRET ER-alpha LBD / SRC-1 peptide, estradiol-bound; inhibition, % at 25.6 µM; actives 1.7% (n = 86,000); AID 629; in the data active = inhibition above about 50%
# ERa SRC1 pot: enhances coactivator binding to human estrogen receptor alpha; AID 639; TR-FRET ERalpha-LBD/SRC-Cy5 coactivator binding, 2 h; 100 = basal binding, no effect; actives 1.3% (n = 86,000); P03372; coactivator binding (% of control), % at 25.6 µM; in the data active = activity above about 200%;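 note: binding measured in presence of low estradiol as agonist stimulus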
# ERb SRC1 inh: blocks coactivator binding to human estrogen receptor beta; Q92731; TR-FRET ER-beta LBD / SRC1-Cy5 peptide binding; receptor agonist-loaded with 1 µM estradiol; actives 1.3% (n = 86,000); inhibition, % at 25.6 µM;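 active = compounds whose percent inhibition of the receptor-coactivator binding signal exceeds about 50% in the single-dose screen, limit read from the data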
# Target sequence (Q92731 whole entry, looked up, the tested form may be a part): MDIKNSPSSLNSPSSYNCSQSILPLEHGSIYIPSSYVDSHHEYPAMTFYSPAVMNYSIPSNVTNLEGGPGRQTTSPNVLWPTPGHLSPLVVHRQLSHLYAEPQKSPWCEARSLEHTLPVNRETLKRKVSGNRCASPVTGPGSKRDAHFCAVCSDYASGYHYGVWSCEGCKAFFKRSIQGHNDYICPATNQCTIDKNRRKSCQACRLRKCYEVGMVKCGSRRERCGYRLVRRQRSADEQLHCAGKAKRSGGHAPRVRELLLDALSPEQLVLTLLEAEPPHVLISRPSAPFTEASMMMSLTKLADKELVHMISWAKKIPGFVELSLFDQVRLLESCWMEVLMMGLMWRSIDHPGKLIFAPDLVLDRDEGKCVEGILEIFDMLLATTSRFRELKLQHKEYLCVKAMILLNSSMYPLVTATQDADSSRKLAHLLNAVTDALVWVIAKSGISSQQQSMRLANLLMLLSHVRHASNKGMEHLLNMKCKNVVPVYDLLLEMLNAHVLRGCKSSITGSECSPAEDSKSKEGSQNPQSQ
# LYP act: activators of human LYP (PTPN22) phosphatase. activation, % at 2 µM. AID 697. recombinant LYP, DiFMUP fluorescence; 0 = plate median, 100 = signal doubled. actives 0.11% (n = 96,000);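 active = activation at 2 µM above a set limit, the mean plus 5 SD, cut at about 37% in these data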
# PTPN22 act conf: LYP (PTPN22) phosphatase activation confirmation; shares compounds with LYP act; Recombinant LYP, DIFMUP fluorescence; zero set by plate's median compound well; activation, % at 2 µM; 100 tested, under 10 active; AID 1031; call rule not given here
# A number is an active result; 0 = inactive; - = not tested or not shown.
SMILES,FAK inh,PTPN22 inh 2,ERa coact inh,ERa SRC1 pot,ERb SRC1 inh,LYP act,PTPN22 act conf
CCN1C(=O)C2C(c3cccc(F)c3)NC(CC)(C(=O)OC)C2C1=O (configuration not stated),0,0,0,0,0,41.5,0
NS(=O)(=O)c1ccc(NC(=O)Cn2ncc3c2-c2ccccc2OC3)cc1,0,0,-,-,-,0,-
CCCc1nn(C)c2c1C(c1ccncc1)C(C#N)=C(N)O2 (configuration not stated),0,0,0,0,0,56.7,0
Cc1ccc(-n2c(O)c(C=Nc3ccc4c(c3)OCO4)c3ccccc3c2=O)cc1C,0,0,-,-,-,0,-
NC(=O)c1ncc(C(F)(F)F)cc1Oc1ccc(C(F)(F)F)cc1,0,0,0,0,0,0,-
Cc1cccc(CSc2ncc(CO)n2C)c1,0,0,-,-,-,37.9,0
COc1ccc(Nc2c(C)cccc2C)cc1,0,0,0,0,0,38.6,0
Cc1c(C(=O)N2CCC(C)CC2)sc2ncnc(N3CCN(c4ccccc4)CC3)c12,0,0,-,-,-,0,-
O=C1c2ccccc2C(=O)N1c1n[nH]c(CCc2ccccc2)n1,0,0,0,0,0,42.7,0
Cc1cccc(NC(=O)CSc2nnc(Cn3cnc4ccccc43)o2)c1,0,0,0,0,0,38.0,0
CCOC(=O)N1CCN(C(=O)C2CCCN(S(=O)(=O)c3ccc(C)cc3)C2)CC1 (configuration not stated),0,0,0,0,0,0,-
CC1=C(C(N)=O)C(c2cccnc2)n2nc(SCc3ccccc3Cl)nc2N1 (configuration not stated),0,0,0,0,0,46.4,0
Cc1nnc(NC(=O)c2ccccc2F)s1,0,0,0,0,0,38.5,0
Cc1cc(Nc2ccccc2)nc(N2CCOCC2)n1,0,0,0,0,0,0,-
Cc1cccc2cc(CN(Cc3nnnn3C3CCCCC3)C3CCCC3)c3nnnn3c12,0,0,0,0,0,0,-
O=C(CCCC1=NS(=O)(=O)c2ccccc2N1)N1CCN(c2ccccc2)CC1,0,0,0,0,0,39.5,0
CCOC(=O)C(CC)n1nc(C)n2c(cc3occc32)c1=O (configuration not stated),0,0,0,0,0,0,-
CCOC(=O)C(Oc1ccc2c(-c3ccc(OC)cc3)cc(=O)oc2c1C)c1ccccc1 (configuration not stated),0,0,-,-,-,43.6,0
O=C(Nc1cccnc1)c1cccnc1Cl,0,0,0,0,0,38.2,0
COC(=O)c1ccc(NC(=S)NC2CCCCC2)cc1,0,0,-,-,-,37.5,0
Cc1ccc(S(=O)(=O)NCC2CCC(C(=O)O)CC2)cc1 (configuration not stated),0,0,0,0,0,0,-
CC(=O)Nc1nc(C2COc3ccccc3O2)cs1 (configuration not stated),0,0,-,-,-,41.2,0
NC(=O)c1nc(N2CCOCC2)nc(N2CCOCC2)n1,0,0,0,0,0,40.6,0
CCOC(=O)C(C(=O)NCc1ccc(F)cc1)c1ncc(C(F)(F)F)cc1Cl (configuration not stated),0,0,-,-,-,0,-
Cc1cccc(-c2noc(-c3cc4ccccc4oc3=O)n2)c1,0,0,-,-,-,0,-
SMILES,FAK inh,PTPN22 inh 2,ERa coact inh,ERa SRC1 pot,ERb SRC1 inh,LYP act,PTPN22 act conf
CC(C)c1cc(=O)oc2c3c4c(cc12)CCCN4CCC3,-,-,0,0,0,-,-
Cc1ccc(SC(C)C(=O)NCc2cccnc2)cc1 (configuration not stated),0,0,0,0,0,0,-
CC1CCCN(C(c2cccs2)c2nnnn2Cc2ccccc2)C1 (configuration not stated),0,0,0,0,0,0,-
CC(=O)N1c2c(cc(Br)cc2S(=O)(=O)NCC2COc3ccccc3O2)CC1C (configuration not stated),0,0,0,0,0,38.1,0
Cc1ccc(NC(=O)C2CCCN2C(=O)Oc2ccccc2)cc1 (configuration not stated),0,0,0,0,0,39.3,0
COc1ccc(C(=O)N2CCc3cc(OC)c(OC)cc3C2c2cccc([N+](=O)[O-])c2)cc1OC (configuration not stated),0,0,-,-,-,39.4,0
Cc1cc2cc3c(cc2nc1SCC(=O)OC(C)C)OCO3,0,0,-,-,-,0,-
CS(=O)(=O)N1CC(C(=O)NC2CCCC2)Oc2ccc(Cl)cc21 (configuration not stated),0,0,-,-,-,0,-
COc1ccc(OC)c(-n2c(=S)[nH]c3cc(C(=O)NCCCN4CCCC4=O)ccc3c2=O)c1,0,0,0,0,0,0,-
C#CCn1c(S(=O)(=O)Cc2ccc(F)cc2)nc(-c2ccccc2)c1-c1ccccc1,0,0,-,-,-,45.3,0
O/N=C/c1cc(Cl)ccc1OCc1cccc2ccccc12,0,0,-,-,-,0,-
CCC(=O)N1CCc2cc(Br)cc(S(=O)(=O)CCC(=O)NCC3CCCO3)c21 (configuration not stated),0,0,0,0,0,49,0
O=C(Nc1sc2c(c1C(=O)O)CCC2)c1cccs1,0,0,0,0,0,0,-
CCN(CC)c1ccc2c(Cl)c(Br)c(=O)oc2c1,0,0,0,0,0,0,-
N#Cc1cccc(NC(=O)CSc2ccccc2)c1,0,0,0,0,0,0,-
OCCOc1ccc(C2=NCCO2)cc1,0,0,0,0,0,37.5,0
COc1cccc(SCc2noc(C(=O)NCC3CCCO3)c2C(=O)O)c1 (configuration not stated),0,0,-,-,-,54,0
CCOc1cc(S(=O)(=O)NCc2ccccn2)ccc1Cl,0,0,0,0,0,37.4,0
O=C1Nc2ccccc2/C1=C\c1cccn1-c1ccc(OC(F)(F)F)cc1,0,0,-,-,-,0,-
CC(Sc1ccc(Cl)cc1)C(=O)NCc1cccnc1 (configuration not stated),0,0,0,0,0,37.2,0
CCOc1ccccc1NC(=S)NCc1ccco1,0,0,0,0,0,0,-
Cc1ccccc1OCC(=O)OC(C)CN1CCN(C)CC1 (configuration not stated),0,0,0,0,0,47.9,0
Cc1ccc(S(=O)(=O)N/N=C/c2ccc(OCC(=O)NC(C)C)cc2)cc1,0,0,-,-,-,0,-
CC1(CCc2ccc(O)cc2)NC(=O)NC1=O (configuration not stated),0,0,0,0,0,0,-
Nc1cc(N)nc(SCC(=O)c2ccccc2)n1,0,0,0,0,0,43.1,0
CCOC(=O)c1c(NC(C)=O)sc2c1C1CCN2CC1,0,0,0,0,0,0,-
CC(C)(C)NC(=O)Cn1ccc(=N)c2ccccc21,0,0,0,0,0,44.9,0
